# From PubChem BioAssay (NCATS)
# The source made the active and inactive calls. The call rests on the fitted dose curve; in most records, active means well fitted activation curve with a large enough effect; inconclusive means small, poorly fitted or top-dose-only effect; inactive means flat fitted curve, though single readings scatter.
# Assay: Confirmation and Secondary Assay for Modulators of Hemoglobin Beta Chain Splicing at IVS2 705 locus (AID 930); further: % of control where 0% means no effect
# Settings: HeLa EGFP-705 splicing reporter, GFP fluorescence, 48 h; series mostly up to 46.1 µM; activation: at the top concentration
# From the text: NIH Chemical Genomics Center [NCGC] NIH Molecular Libraries Screening Centers Network [MLSCN] MLSCN Grant: 1 X01 MH080684-01 PI Name: Dr. Ryszard Kole NCGC Assay Overview: Modulation of Alternative Splicing as Therapy Abnormal splicing is associated with a number of diseases, including cancer and genetic diseases such as cystic fibrosis, muscular dystrophy and beta-thalassemia. Alteration of disease associated splicing patterns provides a promising target for treatment. […] Mutations in the second intron of the b-globin gene at positions 654 or 705 are clinically relevant and cause mis-splicing which results in an out of frame gene product. […] EGFP-705 HeLa Cells as screen system. HeLa cell lines were stably transfected with a construct in which the EGFP (enhanced green fluorescent protein) cDNA was interrupted by the second intron of the beta-globin gene (IVS2-705). The ISV2 intron contains mutations which cause mis-splicing of EGFP and premature termination of EGFP which results in a nonfluorescent protein product. […] Expression of the transgene was driven by the CMV promoter. We concluded that a low molecular weight compound, which restored correct splicing of intron 2 would also generate functional EGFP protein, resulting in a fluorescent signal. Thus, the HeLa cells that express the EGFP-705 construct can be used for validation of splice site specificity of compounds identified in primary screening of the ISV2 654 construct.
# NCGC Assay Protocol Summary: Confirmatory Screening. Freshly thawed HeLa EGFP-705 cells were seeded in 5 ul of optimem media (Invitrogen) containing 2 % fetal calf serum (Hyclone) and 1x penicillin/streptomycin (Invitrogen) at a concentration of 500 cells per well in 1536-well plates. Cells were incubated overnight at 37C in 5% CO2. The next day, cells were treated with DMSO, 500 nM antisense ISV2 654 PNA control oligo, or library compound and allowed to grow at 37C in 5% CO2 for 2 days. The PNA oligo blocked the mutation site in the intron and allowed proper (wild type) splicing to occur, resulting in full length EGFP expression and also allowed for optimization of the assay parameters. Plates were read in the Acumen Explorer (TTP Labtech) using 488 nm laser excitation and 500-520 nm emission PMT filter in a 1 x 8 uM capture mode. Fluorescnet objects ranging in size from 5 to 250 uM were measured and the total peak GFP intensity for each well was used for data analysis. Keywords: Thalassemia, beta-thalassemia, beta-globin, EGFP, ISV2 654, ISV2 705, SSO, PNA, antisense, splicing, MLSMR, MLSCN, NIH Roadmap, qHTS, NCGC
row,Compound,activation
1,COC(=O)/C(C)=C\CC12OC(C)(C)C3CC(C=C4C(=O)c5c(OC)c6c(c(CC=C(C)C)c5OC431)OC(C)(CCC=C(C)C)C=C6)C2=O (stereo not given),-0.838% [at 38.3 µM] (inactive)
2,CCCCN(CC)c1c([N+](=O)[O-])cc(C(F)(F)F)cc1[N+](=O)[O-],0.12% [at 38.3 µM] (inactive)
3,C=C(C)C1Cc2c(ccc3c2OC2COc4cc(OC)c(OC)cc4C2C3=O)O1 (stereo not given),-0.887% [at 38.3 µM] (inactive)
4,COc1ccc(CC2NC[C@H](O)[C@H]2OC(C)=O)cc1 (stereo not given in full),-0.882% (inactive)
5,CC1CC(C)C(=O)[C@H](C(O)CC2CC(=O)NC(=O)C2)C1 (stereo not given in full),0.74% (inactive)
6,CC(=O)OCC1=C(C(=O)O)N2C(=O)C(NC(=O)CCCC(N)C(=O)O)C2SC1 (stereo not given),0.739% (inactive)
7,OCC(O)Cc1ccc2c(c1)OCO2 (stereo not given),0.0583% (inactive)
8,CCC1C2CC3C4N(C)c5ccccc5[C@]45CC(C2C5O)N3C1O (stereo not given in full),1% (inactive)
9,CC(C)=CCCC1(C)C=Cc2c(O)c3c(c(CC=C(C)C)c2O1)OC12C(CC4CC1C(C)(C)OC2(C/C=C(/C)C(=O)O)C4O)C3=O (stereo not given),2.93% (inactive)
10,N#Cc1c(Cl)c(Cl)c(Cl)c(C#N)c1Cl,0.631% (inactive)
11,CC1=CC(=O)c2c(O)cccc2C1=O,1.33% (inactive)
12,CN(C)C1C(=O)C(C(N)=O)=C(O)[C@@]2(O)C(=O)C3=C(O)c4c(O)cccc4[C@@](C)(O)C3CC12 (stereo not given in full),2.3% (inactive)
13,C[C@@]12C=CC(=O)C=C1CCC1C2CC[C@]2(C)C(=O)CCC12 (stereo not given in full),0.614% [at 38.3 µM] (inactive)
14,COc1ccc(C2Oc3c(I)c(OC)cc(OC)c3CC2O)cc1OC (stereo not given),0.916% [at 38.3 µM] (inactive)
15,COc1cc2c(cc1OC)[C@@H]1C(=O)c3ccc4c(c3OC1CO2)CC(C(C)C)O4 (stereo not given in full),-1.14% [at 38.3 µM] (inactive)
16,CC(CO)NC(=O)C1C=C2c3cccc4[nH]cc(c34)C[C@H]2N(C)C1 (stereo not given in full),1.24% (inactive)
17,CC(C)N(C(=O)CCl)c1ccccc1,0.195% [at 38.3 µM] (inactive)
18,CC(C)CCCC1(C)C=Cc2c(O)c3c(c(CCC(C)C)c2O1)OC12C(CC4CC1C(C)(C)OC2(CCC(C)C(=O)O)C4O)C3=O (stereo not given),0.659% (inactive)
19,CC(=O)Oc1c2c(c(CC=C(C)C)c3c1C(=O)C1=CC4CC5C(C)(C)OC(C/C=C(\C)C(=O)O)(C4=O)[C@]15O3)OC(C)(CCC=C(C)C)C=C2 (stereo not given in full),-0.0774% [at 38.3 µM] (inactive)
20,COC(=O)[C@]1(C)CC[C@@]2(C)CC[C@@]3(C)C4=CC=C5C(=CC(=O)C(O)=C5C)[C@@]4(C)CC[C@@]3(C)C2C1 (stereo not given in full),-0.412% (inactive)

row,Compound,activation
1,CC1CC[C@@]2(NC1)OC1CC3C4CC[C@@H]5CC(O)CC[C@@]5(C)C4CC[C@]3(C)C1C2C (stereo not given in full),1.69% (inactive)
2,CCC1C(=O)OC[C@H]1Cc1cncn1C (stereo not given in full),1.54% (inactive)
3,CSc1nc(NC(C)C)nc(NC(C)C)n1,0.457% [at 38.3 µM] (inactive)
4,CCCCCCCCCCCCCC(=O)OC1C(C)[C@@]2(O)C(C=C(CO)C[C@]3(O)C(=O)C(C)=C[C@H]23)[C@@H]2C(C)(C)[C@]12OC(C)=O (stereo not given in full),1.19% (inactive)
5,C=CCN1CC[C@]23c4c5ccc(O)c4OC2C(=O)CC[C@]3(O)C1C5 (stereo not given in full),2.68% (inactive)
6,CCOP(=S)(OCC)SCn1c(=O)oc2cc(Cl)ccc21,-0.822% [at 38.3 µM] (inactive)
7,O=[N+]([O-])OC1CO[C@H]2C(O[N+](=O)[O-])COC12 (stereo not given in full),0.253% (inactive)
8,CC1(C)C(C(Cl)Cl)C2(Cl)C(Cl)C(Cl)C1(Cl)C2(Cl)Cl (stereo not given),0.835% [at 38.3 µM] (inactive)
9,CCC(C)C(=O)OC1C[C@@]2(C)C(c3ccoc3)OC(=O)CC23OC2(C)OC34C(OC(=O)C(C)C)[C@]3(O)C(OC(=O)C5(C)OC5C)[C@]5(C)CC3(O)[C@](C)(C5CC(=O)OC)C14O2 (stereo not given in full),1.45% (inactive)
10,CC(=O)OC1C2CCC3C1(CC(O)[C@@]1(O)[C@@H](CC(O)C1(C)C)[C@]3(C)O)C[C@@]2(C)O (stereo not given in full),0.948% (inactive)
11,COc1ccc2c(c1O)-c1c(OC)c(OC)cc3c1[C@@H](C2)N(C)CC3,2.65% (inactive)
12,COc1cc2c(cc1OC)[C@@H]1C(=O)c3ccc(OC)c(CC=C(C)C)c3OC1CO2 (stereo not given in full),-0.318% [at 38.3 µM] (inactive)
13,C[C@H]1O[C@H](O[C@H]2[C@H](O)[C@@H](O)[C@@H](O)[C@H](O)[C@@H]2O)[C@@H](N)C[C@@H]1NC(=N)C(=O)O,0.715% [at 38.3 µM] (inactive)
14,O=C1C=C2C(=CCOC2O)O1 (stereo not given),0.169% (inactive)
15,CN(C)C1C(=O)C(C(N)=O)=C(O)[C@@]2(O)C(=O)C3=C(O)c4c(O)cccc4[C@](C)(O)C3C(O)C12 (stereo not given in full),1.88% (inactive)
16,CNNC,-0.0082% [at 38.3 µM] (inactive)
17,COc1cc2ccc(=O)oc2c2ccoc12,1.93% [at 38.3 µM] (inactive)
18,CC[C@]1(O)CC(O[C@@H]2CC(N(C)C)C(O)C(C)O2)c2c(cc3c(c2O)C(=O)c2c(O)ccc(O)c2C3=O)C1C(=O)OC (stereo not given in full),7.92% (inactive)
19,COC(=O)[C@]1(C)CC[C@@]2(C)CC[C@@]3(C)C4=CCc5c(cc(O)c(O)c5C)[C@]4(C)CC[C@@]3(C)C2C1 (stereo not given in full),-0.779% [at 38.3 µM] (inactive)
20,COc1c2c(c(CC=C(C)C)c3oc(=O)c(-c4ccc(O)cc4)c(O)c13)OC(C)(C)C=C2,0.0566% [at 38.3 µM] (inactive)
